Data published in PubChem BioAssay (NCATS).
Results filed as inconclusive are left out. Active and inactive are the calls of the source. Calls come from the whole dose curve; as a rule, active = well fitted inhibition curve with a large enough effect; inconclusive = small, poorly fitted or top-dose-only effect; inactive = no such curve, though single readings can be large or run the other way.

Experiment: qHTS assay for measurement of the activity of small molecule inhibitors on Zika virus induced Caspase-3 activity in human iPSC derived neural progenitor cells (hNPCs) (AID 1224857); note: % of control where 0% means no effect; nearly all actives have a fitted effect of over 65% in size
Conditions: hNPCs ZIKV-induced caspase-3/7, Caspase-Glo luminescence, 6 h; series mostly up to 45.7 µM; activity change, negative = inhibition: at the top concentration
Excerpt: National Center for Advancing Translational Sciences [NCATS]
Johns Hopkins University School of Medicine
Increase in the Caspase-3 activity indicates an activation of apoptosis cell death pathway caused by Zika virus infection in certain types of neuronal cells including human neural progenitor cells (hNPCs), astrocytes, and astrocytoma cell line (SNB-19). This cell-based caspase-3 activity assay measures the increased caspase-3 activity in the human iPSC derived neural progenitor cells (hNPCs) after a 6-hour Zika virus infection with a luminescence readout. A decrease in the luminescence signal in this assay by small molecule treatment indicates an inhibitory effect of that small molecule on the Zika virus induced caspase-3 activity that may correlate with its effect on reduction of Zika virus caused cell death.
The medium for hNPCs consists of DMEM/F12, N2 supplement (ThermoFisher, Cat.# 17502048), NEAA (ThermoFisher, Cat. # 11140050), 2 ug/ml heparin, 2 uM cyclopamine, and B27 (ThermoFisher, Cat. # 17504044). A Caspase-Glo 3/7 assay kit (catalog number G8092; Promega, Madison, WI) was used to detect caspase-3 activity induced by Zika virus infection in human cells. The reagent mixture was reconstituted as described in the protocol from the manufacturer. Polystyrene tissue culture treated and PDL coated white plates were obtained from Greiner Bio-One (Monroe, NC). Cells were seeded in 384- or 1536-well assay plates and cultured at 37 C with 5% CO2 for 16 to 20 hours. The typical cell seeding density in the 1536-well plate assay is 350 cells/well in 3 ul medium for hNPCs in tissue culture treated plates. Compounds were added to cells and incubated for one hour before addition of ZIKV solution to cells (2 FFU/cell). After incubation at 37 C with 5% CO2 for 6 hours, the reagent mixture of Caspase-Glo 3/7 assay kit was added to each well, followed by incubation at room temperature for 30 minutes. The luminescence intensity of the assay plates was measured using a ViewLux plate reader (PerkinElmer). Data were normalized by using the cell-containing wells without ZIKV as a negative control (0% induction of caspase 3/7 activity) and wells containing ZIKV infected cells (Caspase-3 activity induced) as a positive control (100% induction of caspase 3 activity). The percentage inhibitions of the increased Caspase-3 activity by small molecule inhibitors were then calculated.

Compound	activity change, negative = inhibition
CC(C)n1nc(-c2cc3cc(O)ccc3[nH]2)c2c(N)ncnc21	8.23% (inactive)
C[C@@H]1C[C@H]2[C@@H]3CCC4=CC(=O)C=C[C@]4(C)[C@@]3(F)[C@@H](O)C[C@]2(C)[C@H]1C(=O)CO	-4.76% (inactive)
COc1cc(/C=C/C(=O)O[C@H]2CC[C@]34C[C@]35CC[C@]3(C)[C@@H]([C@H](C)CCC=C(C)C)CC[C@@]3(C)[C@@H]5CC[C@H]4C2(C)C)ccc1O	-6.75% (inactive)
NC[C@H]1O[C@H](O[C@H]2[C@H](O)[C@@H](O[C@H]3O[C@H](CO)[C@@H](O)[C@H](N)[C@H]3O)[C@H](N)C[C@@H]2N)[C@H](N)[C@@H](O)[C@@H]1O	-16.1% [at 20.5 µM] (inactive)
CC1(C)CCC(NC(=O)[C@@H](N)CCC(=O)O)CC1	-8.46% (inactive)
CCCCC(=O)O[C@]1(C(=O)CO)CC[C@H]2[C@@H]3CCC4=CC(=O)CC[C@]4(C)[C@H]3[C@@H](O)C[C@@]21C	57.6% (inactive)
COC(=O)[C@@H]1CC2=CC(=O)CC[C@]2(C)[C@@]23O[C@@H]2C[C@@]2(C)[C@@H](CC[C@@]24CCC(=O)O4)[C@H]13	22.8% (inactive)
O=c1[nH]c(=O)n([C@H]2CCCO2)cc1F	-0.264% (inactive)
CC1(C)OC[C@@H](COC(=O)CCc2ccc(OC[C@@H](O)CNCCNC(=O)N3CCOCC3)cc2)O1	-19.8% (inactive)
C[C@@H](CN(C)C)CN1c2ccccc2Sc2ccccc21	-5.59% (inactive)
CC(C)(C(=O)c1cccnc1)c1cccnc1	-6.12% (inactive)
CC(=O)c1ccc2c(c1)N(CCCN1CCC(CCO)CC1)c1ccccc1S2	0.0278% (inactive)
Cc1c(N(C)CS(=O)(=O)O)c(=O)n(-c2ccccc2)n1C	-30.4% (inactive)
CO/N=C1\CN(c2nc3c(cc2F)c(=O)c(C(=O)O)cn3C2CC2)CC1CN (stereo not given)	5.97% (inactive)
C[C@]12C=CC(=O)C=C1CC[C@@H]1[C@@H]2[C@@H](O)C[C@@]2(C)[C@H]1CC[C@]2(O)C(=O)CO	2.2% (inactive)
CC(Cc1ccccc1)(NC(=O)CN)c1ccccc1 (stereo not given)	9.66% (inactive)
CCCCCCCCCCCCCCCCOP(=O)([O-])OCC[N+](C)(C)C	5.64% (inactive)
C[C@]12CC[C@@H]3c4ccc(O)cc4CC[C@H]3[C@@H]1CC[C@@H]2O	12.6% (inactive)
C[C@@H]1C(=O)NC2=Nc3cccc(Cl)c3CN21	-13% (inactive)
CCN1CCC[C@H]1CNC(=O)c1c(OC)ccc(Br)c1OC	6.3% (inactive)

Compound	activity change, negative = inhibition
CCOC(=O)c1cccc(N)c1	-6.58% (inactive)
CC(=O)N(O)CCCCCNC(=O)CCC(=O)N(O)CCCCCNC(=O)CCC(=O)N(O)CCCCCN	-5.45% (inactive)
CC[N+](CC)(CCNC(=O)C(=O)NCC[N+](CC)(CC)Cc1ccccc1Cl)Cc1ccccc1Cl	-5.5% (inactive)
Clc1ccc2c(c1)CCc1cccnc1C2=C1CCNCC1	192% (inactive)
C[C@]12CCC(=O)C=C1[C@@H]1C[C@@H]1[C@H]1[C@@H]3[C@@H]4C[C@@H]4[C@@]4(CCC(=O)O4)[C@@]3(C)CC[C@@H]12	-4.93% (inactive)
CN(C)/N=N/c1nc[nH]c1C(N)=O	-5.49% (inactive)
COc1ccc(/C=C/C(=O)c2ccc(OC)cc2OC)cc1	32.1% (inactive)
COc1cccc(CCc2ccccc2OCC(CN(C)C)OC(=O)CCC(=O)O)c1 (stereo not given)	2.93% (inactive)
COc1cc(C=C2CCC/C(=C\c3ccc(O)c(OC)c3)C2=O)ccc1O	5.79% (inactive)
C=CCc1ccc(O)c(OC)c1	7.84% (inactive)
CC(=O)OCC(=O)NCCCOc1cccc(CN2CCCCC2)c1	1.66% (inactive)
CCOc1ccc(NC(=O)CC(C)O)cc1 (stereo not given)	-0.012% (inactive)
COc1c2occc2c(OC)c2c(=O)cc(C)oc12	8.67% (inactive)
O=C1CCC(c2ccc(-n3ccnc3)cc2)=NN1	-19.5% (inactive)
OCc1ccccc1O	-1.08% (inactive)
Cc1ccc(C(=O)C(C)CN2CCCCC2)cc1 (stereo not given)	-9.45% (inactive)
C=C1C(=C/C=C2\CCC[C@]3(C)[C@@H]([C@H](C)/C=C/[C@@H](O)C4CC4)CC[C@@H]23)C[C@@H](O)C[C@@H]1O	54.1% (inactive)
CC(=O)Oc1ccc(C(=C2CCCCC2)c2ccc(OC(C)=O)cc2)cc1	-12.1% (inactive)
Cc1ccnc(NS(=O)(=O)c2ccc(N)cc2)n1	8.75% (inactive)
CC(=O)CC(c1ccc([N+](=O)[O-])cc1)c1c(O)c2ccccc2oc1=O (stereo not given)	8.13% (inactive)
